L3MBTL1 inh: L3MBTL1 (human) inhibition | Q9Y468 | 230,000 tested, 0.66% active | AlphaScreen L3MBTL1–H3K9me1 peptide binding | AID 485360 | Potency, µM (highest dose often 57.1 µM), without a hit: at the top dose activity, negative = inhibition, hits mostly inhibitors; note: potency is the fitted concentration of half-maximal effect; % is set by controls: 0 for no effect and ±100 for the full control effect; nearly all actives have a fitted effect of over 60% in size
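AlphaScreen proximity signal between nickel-chelate acceptor and streptavidin donor beads (final 10 ug/mL) reports binding of 50 nM L3MBTL1 to 75 nM biotin-H3 K9me1 peptide; complex incubated with compounds 30 min at room temperature; cefsulodin titration as control.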
JMJD2E inh: JMJD2E (human) inhibition. B2RXH2. JMJD2E catalytic domain, FDH-coupled NADH fluorescence (FDH is formaldehyde dehydrogenase). Potency, µM (doses to about 57.1 µM), for inactives: top-dose activity change, negative = inhibition, usual class: inhibitors. 230,000 tested, 1.6% active. AID 2147; active = well fitted inhibition curve with a large enough effect, not every such curve was filed as active; inconclusive = small, poorly fitted or top-dose-only effect, or another doubt; inactive = no such curve, though single readings can be large or run the other way;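 note: potency is the fitted concentration of half-maximal effect; 0% = wells with enzyme and -100% = buffer wells without enzyme; nearly all actives have a fitted effect of over 50% in size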
BAZ2B inh: inhibitors of human BAZ2B bromodomain; Q9UIF8; AlphaScreen BAZ2B-H3K14Ac peptide displacement; Potency, µM (titrated, usually from 114 µM), without a hit: at the top dose activity change, negative = inhibition, hits mostly inhibitors; 360,000 tested, 4.4% active; note: potency is the fitted concentration of half-maximal effect; % is set by controls: 0 for no effect and ±100 for the full control effect; nearly all actives have a fitted effect of over 60% in size
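AlphaScreen luminescence quantifies BAZ2B engagement of H3K14Ac peptide; the protein and biotinylated peptide are both at 50 nM final, buffer PBS pH 7.4 with 0.01% Tween-20, all steps at room temperature.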
HP1b binding inh: inhibitors of HP1-beta chromodomain binding to methylated histone tails; AlphaScreen HP1-beta / biotin-H3K9me3 peptide binding; Potency, µM (highest dose often 114 µM), inactives show top-dose activity change, negative = inhibition, actives largely listed as inhibitors; 390,000 tested, 0.56% active; AID 540317; note: potency is the fitted concentration of half-maximal effect; nearly all actives have a fitted effect of over 70% in size
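Compound inhibition of the preformed complex between 50 nM HP1-beta and 50 nM biotinylated H3K9me3 peptide was read by AlphaScreen. Buffer was PBS pH 7.4 with 0.01% Tween-20. Incubations ran 30 min at room temperature, with 10 ug/mL donor/acceptor beads.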
PI5P4Ka inh: blocks human PI5P4K alpha kinase activity | P48426 | PI5P4Kalpha enzyme, ADP-Glo luminescence, 60 min; active compounds read low | max response, % | 330,000 tested, 1.2% active; active = max response of -50% or lower; inconclusive = between -30% and -50%; inactive = -30% or higher; note: value at the top dose of about 77 µM; % is set by controls: 0 for no effect and ±100 for the full control effect
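PI5P4Kalpha ADP-Glo assay; 5 microM ATP final; 60 min RT reaction; HEPES pH 7.4/EGTA/CHAPS, 5% DMSO; controls lacking substrate or enzyme; luminescent end-point.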
JMJD2A Tudor: JMJD2A Tudor domain (human) inhibition; O75164; AlphaScreen JMJD2A-Tudor / H3K4me3 peptide binding; 390,000 tested, 4.4% active; Potency, µM (series often up to 114 µM), without a hit: top-dose activity change, negative = inhibition, usual class: inhibitors; note: potency is the fitted concentration of half-maximal effect; % is set by controls: 0 for no effect and ±100 for the full control effect; nearly all actives have a fitted effect of over 50% in size
* = called active by the depositor; ? = inconclusive; / = not tested or not shown; [ ] = dose if it differs, or a comment. Rows were chosen to be rich in hits. Some 5.7% of all compounds tested hit in one or more screens of this group. Unless noted, calls come from the whole dose curve; as a rule, active = well fitted inhibition curve with a large enough effect; inconclusive = small, poorly fitted or top-dose-only effect; inactive = no such curve, though single readings can be large or run the other way.

SMILES | L3MBTL1 inh | JMJD2E inh | BAZ2B inh | HP1b binding inh | PI5P4Ka inh | JMJD2A Tudor
O=C1NCCOC(=O)[C@@H](Cc2ccc(F)cc2)CC/C=C/C[C@@H]1CC(=O)N(CCO)Cc1ccccc1 | 4% | / | / | 15% | -2 | -3%
O=C1NC(=O)N(Cc2ccccc2)C(=O)/C1=C\N1CCCc2ccccc21 | ? | 1% | -33% | 15% | ? | -32%
CC1(C)CC(=O)C2=C(C1)OC(N)=C([N+](=O)[O-])C2c1ccc(C#N)s1 (stereo unspecified) | -9% | -28% | ? | 10% | -30 | -15%
COc1ccc(C(c2nnnn2CC2CCCO2)N2CCN(c3ccccc3)CC2)cc1 (stereo unspecified) | 4% | -9% | 50µM* | -1% | 0 | ?
CNCCc1c[nH]c2ccc(O)cc12 | / | 22µM* | / | ? | 6 | 22µM*
O=C(c1cccc(Cl)c1)C1CCCN(Cc2cccc3cnccc23)C1 (stereo unspecified) | -13% | 1% | ? | ? | -5 | 45µM*
C[C@@]12CCC(=O)C=C1C=C[C@H]1[C@H]3CC[C@](O)(CCC(=O)O)[C@]3(C)CC[C@@H]12 | / | 6%[25.5 µM] | / | / | / | /
Nc1ccc(CCN2CCN(c3cccc(C(F)(F)F)c3)CC2)cc1 | / | 1% | / | -2% | 4 | ?
O=C(Cc1ccccc1)N1CCN(Cc2ccc(Cl)cc2)CC1 | / | / | / | ? | 0 | 10µM*
CCCn1c(C)c(C(=O)c2ccc3ccccc3c2)c2ccccc21 | / | -9% | / | / | / | /
c1cncc(CNCCN2CCNCC2)c1 | / | / | / | 25% | 7 | -2%
CC(=O)Nc1ccc(N(C(=O)Cn2nnc3ccccc32)C(C(=O)NC2CCCC2)c2ccc(O)c(O)c2)cc1 (stereo unspecified) | -5% | 7.9µM* | -18% | -15% | -2 | -17%
COc1ccccc1N1C(=O)CC(=O)NC1=O | / | / | 50µM* | 0%[57 µM] | -2 | -14%
CCCCn1c(=O)c(C(=O)Nc2ccccc2N)c(O)c2ccccc21 | 20% | / | 50µM* | 46% | -8 | 2%
CCc1ccc(N2C(=O)NC(=O)/C(=C\C=C\c3ccco3)C2=O)cc1 | / | -17% | 45µM* | 10% | ? | -29%
Brc1nc(-c2ccccc2)nc(-c2ccccc2)c1Br | / | / | / | 57% | 1 | 13%
COc1cc2c(cc1O)C[C@H]1c3c(cc(O)c(OC)c3-2)CCN1C | -7% | ? | 1% | 15% | 2 | -17%
CC1=NN(c2ccccc2)C(=O)/C1=C/c1c(O)[nH]c(=S)[nH]c1=O | -9% | -16% | ? | -2% | ? | 79µM*
CCN1C[C@]2(C)CC[C@H](O)[C@@]34C5C[C@@H]6[C@@H](OC)C[C@@](O)(C5[C@H]6O)[C@@H](CC23)[C@@H]14 (stereo partly specified) | / | 1% | / | / | / | /
NCC(O)c1cc(O)c(O)cc1F (stereo unspecified) | ? | 14µM* | 1% | ? | 0 | 10µM*
O=c1c2ccccc2nc(CSc2ncnc3nc[nH]c23)n1-c1ccccc1 | -1%[11.4 µM] | -3% | 10% | -32% | / | 32µM*
O=C(c1ccccc1)N1CCC2(CC1)OCCO2 | 9% | -4% | 1% | 21% | 8 | -6%
O=C1c2ccccc2CCc2ccccc21 | / | / | / | 53% | -10 | 28%
Cc1oc(-c2cccc(Cl)c2)nc1CN1CCC(C(=O)NCCCN2CCN(c3ccc(F)cc3)CC2)CC1 | / | / | 22µM* | -1% | / | -28%
CNCCc1c[nH]c2ccccc12 | 10% | ? | -21% | 29% | 10 | -17%
CCCCC/C=C\C/C=C\C/C=C\CCCCC(=O)NCCc1ccc(O)c(O)c1 | / | 3% | / | / | / | /

Bioassay records deposited in PubChem BioAssay by National Center for Advancing Translational Sciences (NCATS).
